Calb biofilm kill = kills Candida albicans biofilms; 85,000 tested, 0.14% active; AID 834; inhibition, % at 6 µM; C. albicans biofilm + clotrimazole, Alamar Blue;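 active = inhibition above 20%; inactive = inhibition below 20%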;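 also: preformed 24 hr biofilms exposed to compound for 48 hr; 0% = biofilm without compound and 100% = blank killed by clotrimazole plus chlorhexidine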
sEH activator = soluble epoxide hydrolase (human) activation; P34913; purified human sEH enzymatic activity, activator screen; activation, % at 2 µM; 91,000 tested, 0.04% active; AID 717; in the data active = activation above about 37%
sEH inh = blocks human soluble epoxide hydrolase activity | inhibition, % at 2 µM | P34913 | 91,000 tested, 0.34% active | recombinant human sEH enzymatic activity assay; in the data active = inhibition above about 80%
PTPN22 inh 2 = LYP (human) phosphatase inhibition; Q9Y2R2; recombinant LYP catalytic domain, DiFMUP fluorescence; inhibition, % at 2 µM; 96,000 tested, 0.21% active;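 active = inhibition at 2 µM at or above a set limit, the screen mean plus 3 SD, cut at about 24% in these data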;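 also: 0% = DMSO with enzyme and 100% = enzyme fully blocked by orthovanadate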
BAP1 block = inhibitors of human BAP1 deubiquitinase. Q92560. 72,000 tested, 0.48% active. recombinant BAP1, Ub-AMC hydrolysis fluorescence kinetic; hits give low values. calls only at 20 µM;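 active = activity remaining at or below 50% of control, provided the compound also passes the data quality filters; inactive = the rest, including low values that fail the filters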;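 also: 100% = DMSO wells rate and 0% = substrate alone blank rate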
PTPN22 act = increases human PTPN22 phosphatase activity. Q9Y2R2. recombinant LYP, DiFMUP fluorescence; 0 = plate median, 100 = signal doubled. activation, % at 2 µM. 96,000 tested, 0.11% active. AID 697;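 active = activation at 2 µM above a set limit, the mean plus 5 SD, cut at about 37% in these data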
The depositor's hits bear a star. A selection: hits, their analogues and other compounds. The true share with any hit is near 0.79%.

Cc1c(Cl)cccc1-c1ccc(C(=O)N2CCN(c3ccc(Cl)cc3[N+](=O)[O-])CC2)o1 was read as BAP1 block inactive.
Screening COc1ccc([N+](=O)[O-])cc1N=Cc1ccc(N(C)C)cc1 returned BAP1 block inactive.
`CCn1c2ccccc2c2cc(NC(C)=O)ccc21` gave Calb biofilm kill 43.7*, sEH activator -7.7, sEH inh 2.3, PTPN22 inh 2 4.7 and PTPN22 act -2.7.
For C=C(C)C(=O)OC1(C(F)(F)F)Oc2cc(C)ccc2NC1=O (stereo not drawn) the results were Calb biofilm kill 10.1, sEH activator 40.6*, sEH inh -41.1, PTPN22 inh 2 -7.2 and PTPN22 act 11.3.
Screening Nc1nc2cc3nc(N)sc3cc2s1 returned BAP1 block inactive.
O=C(N1CCCCC1)C12CC3CC(C1)CC(c1ccc([N+](=O)[O-])cc1)(C3)C2 was read as BAP1 block inactive.
Screening Cc1ccc(NC(=O)CN2C(=O)S/C(=C\c3cccn3-c3cccc(C(=O)O)c3)C2=O)c(C)c1 returned sEH activator -0.5, sEH inh 1.2, PTPN22 inh 2 49.6* and PTPN22 act -48.3.
Screening CC(c1ccccc1)N1CCn2c(nc3cc(NC(=O)NC4CCCCC4)ccc32)C1 (stereo not drawn) returned Calb biofilm kill -0.7, sEH activator -97.2, sEH inh 97.2*, PTPN22 inh 2 6.6 and PTPN22 act -3.3.
Cc1ccc2c(c1)nnn2C1CCN(C(=O)C23CC4CC(CC(C4)C2)C3)CC1 was read as Calb biofilm kill 10.7, sEH activator -9.9, sEH inh 11.2, PTPN22 inh 2 7.6 and PTPN22 act -10.8.
Cc1ccc(C(=O)NCc2ccccc2)cc1 was read as BAP1 block inactive.
Screening CCCNc1cc(=O)n(C)c(=O)n1C returned Calb biofilm kill 7.3, sEH activator -1.0, sEH inh 1.1, PTPN22 inh 2 25.4*, BAP1 block inactive and PTPN22 act -25.9.
For N#C/C(=C(/O)CN1C(=O)c2ccccc2C1=O)c1nc2ccccc2[nH]1 the results were Calb biofilm kill -0.4, sEH activator 5.9, sEH inh -7.2, PTPN22 inh 2 9.0, BAP1 block inactive and PTPN22 act -8.6.
Screening Cn1c(=S)n(/N=C/c2ccc3c(c2)OCO3)c2ccccc21 returned Calb biofilm kill -5.0, sEH activator -1.5, sEH inh 0.9, PTPN22 inh 2 -0.9, BAP1 block inactive and PTPN22 act -1.3.
For Cc1noc(C)c1S(=O)(=O)N1CCCC(C(=O)NCCC2=CCCCC2)C1 (stereo not drawn) the results were sEH activator -70.2, sEH inh 70.8, PTPN22 inh 2 8.7, BAP1 block inactive and PTPN22 act -10.5.
`COc1ccccc1CN1CCN(C(=O)c2c(OC)cccc2OC)CC1` gave BAP1 block inactive.
`COC(=O)c1sccc1-n1cccc1C(=O)N1CCOCC1` gave sEH activator 10.7, sEH inh -12.0, PTPN22 inh 2 59.8* and PTPN22 act -58.6.
Screening Cc1ccc(C(=O)Nc2ccccc2N)cc1 returned BAP1 block inactive.
Screening Cc1cc2nn(-c3ccccc3)nc2cc1NC(=O)c1ccc(F)cc1 returned BAP1 block inactive.
`O=C(Nc1ccc2oc(-c3ccc(Cl)c(Cl)c3)nc2c1)c1ncn[nH]1` gave sEH activator -1.5, sEH inh -0.2, PTPN22 inh 2 40.3* and PTPN22 act -40.5.
O=C1CSc2ccc(C(=O)NCCC3=CCCCC3)cc2N1 was read as Calb biofilm kill 0.1, sEH activator -82.6, sEH inh 82.4*, PTPN22 inh 2 -9.9 and PTPN22 act 14.6.
For CC(C)(C)c1ccc(S(=O)(=O)N2CCOCC2)cc1 the results were BAP1 block inactive.
`CCOC(=O)c1cccc(C(=O)Nc2ccc(F)cc2)n1` gave BAP1 block inactive.
Screening COC(=O)c1ccc(S(=O)(=O)N2C3CCC2CC(NC(=O)NC2CCCCC2)C3)cc1 (stereo not drawn) returned Calb biofilm kill 2.7, sEH activator -98.0, sEH inh 98.0*, PTPN22 inh 2 1.9, BAP1 block inactive and PTPN22 act -1.3.
